Results reported in PubChem BioAssay AID1903 (Southern Research Specialized Biocontainment Screening …, 2009).
Values joined by “and” are separate entries in the source; they are usually repeats but may differ in a detail not shown here. Equal values may be shown once. Out of some 310,000 compounds screened, about 1,200 (0.39%) were called active. No rule for the calls is given here. A selection follows. Measured potencies and affinities stand elsewhere.

molecular target: Large T antigen (Simian virus 40) (UniProt P03070); assay: TAg ATPase/helicase activity blockers – biochemical (AID 1903); settings: SV40 large T antigen ATPase/helicase inhibition assay; at 20 µM; stronger effect = higher value
Sequence (P03070 whole entry, looked up): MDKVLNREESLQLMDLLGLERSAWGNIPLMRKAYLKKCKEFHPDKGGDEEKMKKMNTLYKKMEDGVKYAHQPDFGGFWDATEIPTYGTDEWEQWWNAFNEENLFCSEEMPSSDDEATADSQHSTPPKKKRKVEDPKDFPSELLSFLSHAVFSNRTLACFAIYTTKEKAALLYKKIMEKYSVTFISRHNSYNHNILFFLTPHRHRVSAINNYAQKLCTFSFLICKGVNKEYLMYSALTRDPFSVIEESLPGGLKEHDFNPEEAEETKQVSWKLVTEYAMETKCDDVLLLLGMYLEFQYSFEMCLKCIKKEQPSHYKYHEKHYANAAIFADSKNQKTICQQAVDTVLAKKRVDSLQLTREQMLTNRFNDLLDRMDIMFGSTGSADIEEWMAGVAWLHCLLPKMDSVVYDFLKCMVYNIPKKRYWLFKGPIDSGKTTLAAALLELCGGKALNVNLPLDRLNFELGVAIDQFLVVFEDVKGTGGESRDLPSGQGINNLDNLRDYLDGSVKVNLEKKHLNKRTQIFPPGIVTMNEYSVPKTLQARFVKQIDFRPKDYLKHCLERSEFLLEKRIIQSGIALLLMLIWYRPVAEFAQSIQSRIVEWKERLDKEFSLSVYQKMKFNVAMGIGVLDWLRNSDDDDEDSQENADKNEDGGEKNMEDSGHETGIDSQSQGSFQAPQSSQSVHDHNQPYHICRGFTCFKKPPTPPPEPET

inhibition, inactive:
O=[N+]([O-])c1cccc(C2(O)COc3ccccc3O2)c1 (stereo not drawn) 6.64%
CCn1c(COc2ccccc2)nnc1SCC(=O)NC1CCCCC1 8.87%
O=c1cc(CN2CCN(c3ccccc3)CC2)nc2scc(-c3ccccc3)n12 3.32%
CCOC(=O)C1CCN(Cc2cc(=O)n3c(-c4ccccc4)csc3n2)CC1 2.57%
Cc1ccc(N(C(=O)CNC(=O)c2ccco2)C(C(=O)NCC2CCCO2)c2ccccc2)c(C)c1 (stereo not drawn) 18.4%
CCN(CC)S(=O)(=O)c1ccc(Nc2nc3ccccc3n3nnnc23)cc1 -2.08%
N#CC1=C(S)N(c2ccccc2)C(c2ccc(-c3cc(Cl)ccc3Cl)o2)NC1=O (stereo not drawn) 33.3%
N#CC1=C(S)N(c2ccccc2)C(c2ccc(-c3cccc(Cl)c3)o2)NC1=O (stereo not drawn) 34.4%
Cc1cccc(N(CC(=O)N2CCCC2)S(C)(=O)=O)c1 7.43%
CSc1ccccc1NC(=O)CN(C)Cc1cccc(Cl)c1 8.82%
COc1ccc(N/C(C)=C/C(=O)c2ccccc2)cc1 9.38%
COc1ccc(C(=O)/C=C(\C)Nc2ccc3c(c2)OCO3)cc1 5.13%
CCCc1nc(C(C)(C)O)c(C(=O)O)n1Cc1ccc(-c2ccccc2-c2nn[nH]n2)cc1 -1.62% and 6.85%
Cc1c(/C=N/NC(=O)c2cccs2)c2ccccc2n1Cc1ccccc1Cl 14.4%
CN(Cc1ccccc1F)C(=O)c1sccc1-c1ccccc1 20%
CC(C)CNC(=O)NC1(C(F)(F)F)Oc2ccccc2O1 3.66%
CCOC(=O)Cc1csc(NC(=O)NC2(C(F)(F)F)Oc3ccccc3O2)n1 31.1%
O=C(Nc1ccc2c(c1)CCCN2C(=O)c1cccs1)c1c(F)cccc1Cl 13.1%
CCC(=S)/C=C1\Sc2ccc3ccccc3c2N1CCCS(=O)(=O)O 18.3%
Cc1c2ccccc2cc[n+]1CCCS(=O)(=O)[O-] 7.97%
COC(=O)[C@@H](NC(=O)NCc1ccccc1F)C(C)C -2.59%
COc1ccc(C(=O)N2CCN(S(=O)(=O)c3cc(Cl)ccc3OC)CC2)cc1 5.04%
Cc1nn(C)c(C)c1NC(=O)CSc1nc(-c2ccccc2Cl)nc2c1cnn2-c1ccccc1 8.57%
COc1cc(/C=N/NC(=O)/C(=C/c2ccccc2)CCO)ccc1O 29.2%
COc1ccc(/C=N/NC(=O)/C(=C/c2ccccc2)CCO)cc1 2.79%
O=C(COc1ccc(N2CC(C(=O)O)CC2=O)cc1)Nc1cccc(C(F)(F)F)c1 (stereo not drawn) -0.75%
COc1ccc(/C=N/NC(=O)CCc2ccccc2)cc1O 29.5%
CCOc1cc(/C=N/NC(=O)COc2nc(C)cc(COC)c2C#N)ccc1O 25.5%
COc1ccc(/C=N/NC(=O)CNc2n[nH]c(=O)[nH]c2=O)cc1OC 0.71%
CCOc1cc(/C=N/NC(=O)C(=O)N2CCCC2)ccc1O 29.3%
COc1cc(/C=N\NC(=O)CNC(=O)C(c2ccccc2)c2ccccc2)ccc1O 33.5%
COc1ccc(/C=N/NC(=O)CCc2n[nH]c(=O)[nH]c2=O)cc1OC 9.55%
Cc1cccc(N2CCN(S(=O)(=O)c3ccc4c(c3)CC(C)N4C(=O)C3CC3)CC2)c1C (stereo not drawn) 4.4%
Cc1cc(OCC(=O)NC2CC2)c2c(C)c(C)c(=O)oc2c1 20.6%
O=C(CN1CCOCC1)Nc1cccc(C(F)(F)F)c1 16.1%
COc1cc(Cl)c(C)cc1NC(=O)CCCn1c(=O)oc2ccccc21 4.1%
O=C(CN1CCOCC1)NNC(=S)Nc1ccccc1 4.41%
CN(CC(=O)Nc1cccc(F)c1)C(=O)c1cccc(S(=O)(=O)N2CCN(c3ccccc3)CC2)c1 6.82%
Cc1ccc(NC2=C([N+](=O)[O-])CS(=O)(=O)C2)cc1 2.4%
O=[N+]([O-])C1=C(Nc2cccc3ccccc23)CS(=O)(=O)C1 0.61%
O=C1/C(=C/c2cccnc2)SC(=S)N1c1ccc(F)cc1 21.6%
O=C1N/C(=C\c2ccsc2)C(=O)N1Cc1ccc(F)cc1 5.82%
COc1ccc(CN2C(=O)c3ccccc3C2=O)cc1 5.14%
Cc1ccc(/C=C2/NC(=O)N(Cc3ccc(Br)cc3)C2=O)o1 9.48%
O=C1/C(=C\c2cccnc2)SC(=S)N1c1ccc(F)cc1 9.19%
O=C1N/C(=C/c2ccc(N3CCOCC3)cc2)C(=O)N1Cc1ccc(F)cc1 3.08%
Cc1ccc(/C=C2/NC(=O)N(Cc3ccccc3)C2=O)o1 9.41%
COC(=O)C1=C(C)N(Cc2ccc(OC)cc2)C(=O)/C1=C\c1ccco1 10.5%
COc1cccc(C(=O)COc2ccc(NC(=O)c3cccs3)cc2)c1 -1.46%
Cc1nn(-c2ccccc2)c(N)c1N=Nc1ccc(Cl)cc1 5.29%
CC(=O)NCCCc1nc2ccccc2n1Cc1cc(C)ccc1C 2.29%
O=C(CCCN1C(=O)/C(=C\c2ccccc2)SC1=S)Nc1ccc(O)cc1C(=O)O 11.7%
COc1ccccc1/C=C1\SC(=S)N(CCC(=O)Nc2ccc(C(=O)O)c(O)c2)C1=O 22.1%
O=C(CN1C(=O)/C(=C/c2ccccc2Cl)SC1=S)NC1CCS(=O)(=O)C1 (stereo not drawn) 14.6%
O=C(CN1C(=O)S/C(=C\c2cccs2)C1=O)Nc1ccc(C(=O)O)c(O)c1 13.4%
O=C(CCCN1C(=O)/C(=C/c2ccccc2)SC1=S)Nc1ccc(C(=O)O)c(O)c1 11.4%
O=C(CN1C(=O)/C(=C/c2ccccc2)SC1=S)NC1CCS(=O)(=O)C1 (stereo not drawn) 15.6%
O=C(CCCN1C(=O)/C(=C\c2ccco2)SC1=S)Nc1ccc(O)cc1C(=O)O 83.1%
O=C(CCN1C(=O)/C(=C/c2cccs2)SC1=S)Nc1ccc(C(=O)O)c(O)c1 35%
COC(=O)COc1ccc2occ(C(C)=O)c2c1 -0.85%
COC(=O)c1[nH]c2ccc(F)cc2c1NC(=O)Nc1ccc(OC)cc1 11.4%
CN1CCN(C(=O)CSc2nnc(COc3ccccc3)o2)CC1 6.15%
Cc1ccc2oc3nc(C)c(C(=O)Nc4cccc(C(F)(F)F)c4)cc3c(=O)c2c1 2.24%
Clc1ccc(/C=N/N2CCCCC2)cc1 5.46%
Cc1cc(NC(=O)C(=O)c2c(C)[nH]c3ccccc23)no1 3.99%
CCOc1ccc2nc(NC(=O)CC3Oc4ccccc4NC3=O)sc2c1 (stereo not drawn) 7.51%
O=C(COC(=O)c1ccccc1SCC(=O)N1CCCC1)NC1CCCCC1 7.38%
CC1(C)CC(=O)C/C(=N/NC(=O)COc2ccc3ccccc3c2Br)C1 8.99%
C/C(CC(=O)Nc1ccc2c(c1)OCCO2)=N\NC(=O)Cc1ccccc1 9.69%
CC(C(=O)Nc1ccc(O)cc1C(=O)O)N1C(=O)/C(=C\c2cccs2)SC1=S (stereo not drawn) 38.1%
O=C(CCCN1C(=O)/C(=C/c2cccs2)SC1=S)Nc1ccc(O)c(C(=O)O)c1 29.5%
CCN(C(=O)C(C)N1C(=O)/C(=C/c2ccco2)SC1=S)C1CCS(=O)(=O)C1 (stereo not drawn) 33.8%
O=C(CCCN1C(=O)/C(=C\c2ccco2)SC1=S)Nc1ccc2ccccc2c1 18.2%
Cc1ccc2nc(N3CCN(c4ccccc4)CC3)c(C=O)c(=O)n2c1 3.59%
CCn1cc(S(=O)(=O)CC(=O)N2CCc3ccccc32)c2ccccc21 16.3%
COCC(C)n1c(SCc2nc(N)nc(Nc3ccccc3C)n2)nc2ccccc2c1=O (stereo not drawn) 23%
COc1cccc(/C=C2/C(=O)NN(c3ccccc3)C2=O)c1 26.6%
COc1cccc(N2C(=O)/C(=C\c3cccs3)NC2=S)c1 24%
COc1cccc(NCc2ccc([N+](=O)[O-])s2)c1 20.9%
COc1cccc(/C=C2\C(=O)N(c3cccc(C)c3)C(=O)c3ccccc32)c1 11%
COc1ccc(NC(=O)CCNC(=O)c2ccco2)cc1OC 0.95%
O=C(O)C1CCCN1C(=O)Nc1ccccc1 (stereo not drawn) 4.07%
CN1CCN(CC(=O)O)CC1 17.9%
COc1ccc2c(c1)[nH]c1c(=O)n(CCC3=CCCCC3)cnc12 9.61%
CCOC(=O)N1CCC(Nc2ccc(N3C(=O)C4CCCCC4C3=O)cc2[N+](=O)[O-])CC1 (stereo not drawn) 10.6%
COc1ccc(C(=O)CCc2ccccc2)c(O)c1 7.01%
COC(=O)CCc1ccc(O)cc1 4.8%
Cc1ccsc1CNC(=O)c1c(-c2ccccc2)noc1C 2.94%
O=C1CNC(=S)N1CCCc1ccccc1 5.18%
O=C1CNC(=S)N1CCc1ccc(Cl)cc1 6.29%
COc1ccc(-c2cc(C(F)(F)F)nc(SCC(=O)NCCCN3CCOCC3)n2)cc1 9.25%
Cc1ccc(N2CC3=C(C2=O)C(c2ccccc2)NC(=O)N3C)cc1 (stereo not drawn) 5.38%
CN1C(=O)NC(c2ccc(O)cc2)C2=C1CN(c1ccccc1)C2=O (stereo not drawn) 6.82%
